This is part of a sample that, as a whole, favours compounds with a hit. Of some 83,000 tested, about 20% had one in any assay.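 Cells were grown in 96-well plates and exposed to the test compound at a single concentration for 48 hours; results are reported as percent growth, with values below 10 considered active.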 A number with no mark means an inactive call. Active and inactive are the calls of the source.
Columns and labels:
Assay in all cases: NCI-60 one-dose screen, 48 h (100 = growth as untreated, 0 = no growth, -100 = all killed)
Settings in all cases: 10 µM unless noted
[1] = test system: EKVX NSCLC
[2] = test system: SN12C renal
[3] = test system: UO-31 renal
[4] = test system: TK-10 renal
[5] = test system: ACHN renal
[6] = test system: CAKI-1 renal
[7] = test system: A498 renal
[8] = test system: MOLT-4 leukemia
[9] = test system: CCRF-CEM leukemia
[10] = test system: SR leukemia

COc1ccc2c(c1)nc(N)c1c3cc(C)c(C)cc3cn21
growth [1]: 72% | growth [2]: 84.1% | growth [3]: 59.6% | growth [4]: 108% | growth [5]: 71.4% | growth [6]: 59.2% | growth [7]: 79.7% | growth [8]: 69.2%

O=C1/C(=N/O)CCc2ccccc21
growth [1]: 88.8% | growth [2]: 96.1% | growth [3]: 66.4% | growth [4]: 151% | growth [5]: 88.9% | growth [6]: 102% | growth [9]: 4.19% (active) | growth [10]: 113%

CN1C(=O)/C(=C/c2nc(-c3cccc(F)c3)n3ccccc23)c2ccccc21
growth [1]: 79% | growth [2]: 85.9% | growth [3]: 89.8% | growth [4]: 61.7% | growth [5]: 39.9% | growth [6]: 68% | growth [9]: 88.9% | growth [8]: 71.6% | growth [10]: 60.5%

Cn1cnc([N+](=O)[O-])c1S(=O)(=O)Oc1ccc(Cl)cc1
growth [1]: 102% | growth [2]: 94.5% | growth [3]: -82% (active) | growth [4]: 96.1% | growth [5]: -70.8% (active) | growth [6]: -65.1% (active) | growth [9]: -49.8% (active) | growth [10]: 25.3%

CN(C)c1ccc2c(c1)/C(=N/O)c1ccccc1-2
growth [1]: 67.7% | growth [2]: 95.4% | growth [3]: 64.5% | growth [4]: 123% | growth [5]: 87.5% | growth [6]: 46.6% | growth [9]: 83.8% | growth [10]: 47.1%

COc1ccc(C(=O)C(C)Br)cc1OC (configuration not stated)
growth [1]: 98.4% | growth [2]: 72.9% | growth [3]: 71.8% | growth [4]: 101% | growth [5]: 80.3% | growth [6]: 60.1% | growth [9]: 26.7% | growth [8]: 71.3% | growth [10]: 18.6%

CCCn1cnc2c1c(=O)n(CCCCC(C)=O)c(=O)n2C
growth [1]: 108% | growth [2]: 124% | growth [3]: 80.9% | growth [4]: 114% | growth [5]: 101% | growth [6]: 103% | growth [8]: 92% | growth [10]: 87.5%

Clc1ccc(-n2cnc3c(Cl)ncnc32)cc1Cl
growth [1]: 88.5% | growth [2]: 100% | growth [3]: 114% | growth [4]: 89.3% | growth [5]: 95.7% | growth [6]: 28.4% | growth [8]: 82.6% | growth [10]: 19.5%

Oc1ccc(-c2nn(-c3ccccc3)cc2-c2nc3ccccc3s2)cc1
growth [1]: 79.5% | growth [2]: 85.3% | growth [3]: 55.4% | growth [4]: 142% | growth [5]: 91.1% | growth [6]: 82% | growth [7]: 81.7% | growth [8]: 87.8% | growth [10]: 75.4%

COc1ccc(C2CC(c3ccc(OC)c(OC)c3)=NN2C(=O)c2cc(OC)c(OC)c(OC)c2)cc1 (configuration not stated)
growth [1]: 48.2% | growth [2]: 41.5% | growth [3]: 21.1% | growth [4]: 18.4% | growth [5]: 48.7% | growth [6]: 12.1% | growth [9]: 24.3% | growth [8]: 47.1% | growth [10]: 20.6%

CC/C(=C\c1ccc(N(C)C)cc1)c1ccncc1
growth [1]: 63.5% | growth [2]: 52.6% | growth [3]: 57.6% | growth [4]: 73.6% | growth [5]: 59.4% | growth [6]: 43.4% | growth [8]: 38.7% | growth [10]: 22.8%

COc1ccc(-c2cncn2-c2ccc(-c3nc4cc(OC)c(OC)c(OC)c4s3)cc2)cc1N
growth [1]: 58.4% | growth [2]: 72.4% | growth [3]: 16.1% | growth [4]: 83.3% | growth [5]: 59.6% | growth [6]: 30.4% | growth [9]: 45.9% | growth [8]: 40% | growth [10]: 43.4%

O=c1ccn(C2CCCO2)c(=O)[nH]1 (configuration not stated)
growth [1]: 107% | growth [2]: 109% | growth [3]: 95.4% | growth [4]: 120% | growth [5]: 98.7% | growth [6]: 110% | growth [9]: 97% | growth [8]: 97.7% | growth [10]: 114%

CCOC(=O)C1C(=O)OC2CCCCC21 (configuration not stated)
growth [1]: 120% | growth [2]: 102% | growth [3]: 79.6% | growth [4]: 122% | growth [5]: 102% | growth [6]: 96.1% | growth [9]: 106% | growth [8]: 89% | growth [10]: 88%

Clc1nc(Cl)c2ncn(-c3ccccc3)c2n1
growth [1]: 73.3% | growth [2]: 82% | growth [3]: -77.3% (active) | growth [4]: 71.9% | growth [5]: 68.6% | growth [6]: -79.9% (active) | growth [9]: 80.3% | growth [8]: 44.2% | growth [10]: 39%

O=C(/C=C/c1ccccc1)CC(c1ccccc1)N1CCOCC1 (configuration not stated)
growth [1]: 117% | growth [2]: 94.5% | growth [3]: 61.3% | growth [4]: 77% | growth [5]: 87.8% | growth [6]: 103% | growth [8]: 78.4% | growth [10]: -7.57% (active)

Clc1ccccc1[C@@H]1C[C@@H]2Cc3cc(Br)c4ccccc4c3N1O2
growth [1]: 70% | growth [2]: 44.3% | growth [3]: 40.3% | growth [4]: 63.6% | growth [5]: 53.5% | growth [6]: 40.4% | growth [7]: 15.7% | growth [8]: 17.2% | growth [10]: 3.11% (active)

COc1cc2c(c(OC)c1OC)-c1ccc(NN(C(=O)c3ccccc3)C(=O)c3ccccc3)c(=O)cc1[C@@H](NC(C)=O)CC2 (tested in a mixture with another compound)
growth [1]: 30.8% | growth [2]: 64.8% | growth [3]: 62.3% | growth [4]: 40.8% | growth [5]: 63% | growth [6]: -2.24% (active) | growth [7]: 15.1% | growth [8]: 22.8% | growth [10]: 18.1%

COc1ccc2c(c1)C(=O)/C(=C/c1cccc(OCC(=O)c3ccccc3)c1)CC2
growth [1]: 75.8% | growth [2]: 114% | growth [3]: 9.87% (active) | growth [4]: 107% | growth [5]: 94.4% | growth [6]: 80.4% | growth [7]: 89.2% | growth [8]: 52.7% | growth [10]: 11.1%

COc1ccc(C2=NN(C(=O)c3cc(OC)c(OC)c(OC)c3)C(c3ccc(C#N)cc3)C2)cc1OC (configuration not stated)
growth [1]: 33.4% | growth [2]: 53.5% | growth [3]: 18.2% | growth [4]: 31.9% | growth [5]: 44.6% | growth [6]: 5.45% (active) | growth [9]: 29.9% | growth [8]: 49.5% | growth [10]: 28.4%

CC(C)[O-].CC(C)[O-].CN(CCN(C)Cc1cc(F)cc(F)c1[O-])Cc1cc(F)cc(F)c1[O-].[Ti+4]
growth [1]: -8.9% (active) | growth [2]: 19.7% | growth [3]: -14.5% (active) | growth [4]: -12.6% (active) | growth [5]: 9.76% (active) | growth [6]: -11.1% (active) | growth [9]: 16.4% | growth [8]: 8.02% (active) | growth [10]: 1.21% (active)

COC(=O)C[C@@H]1CC=CC(=O)/C1=C(O)/C=C/c1ccccc1
growth [1]: -30.8% (active) | growth [2]: -41.5% (active) | growth [3]: -80.8% (active) | growth [4]: -23.7% (active) | growth [5]: -83.3% (active) | growth [6]: -82.9% (active) | growth [8]: 3.09% (active) | growth [10]: 5.6% (active)

COc1ccc(/C=C/C(=O)Nc2cccnc2Nc2ccc(F)cc2)cc1
growth [1]: 88.4% | growth [2]: 89.3% | growth [3]: 95.4% | growth [4]: 113% | growth [5]: 104% | growth [6]: 86.5% | growth [9]: 112% | growth [8]: 80.1% | growth [10]: 88.7%

c1csc([C@@H]2C[C@@H]3Cc4ccc5ccccc5c4N2O3)c1
growth [1]: 78.8% | growth [2]: 94.3% | growth [3]: 70.2% | growth [4]: 88.7% | growth [5]: 107% | growth [6]: 82.2% | growth [7]: 79.8% | growth [8]: 78.3% | growth [10]: 95.1%

COc1cc(C(=O)/C=C/c2cccnc2Nc2ccccc2)cc(OC)c1OC
growth [1]: -5.31% (active) | growth [2]: -92.6% (active) | growth [3]: -99.5% (active) | growth [4]: -13% (active) | growth [5]: -99.2% (active) | growth [6]: -22.6% (active) | growth [9]: -16% (active) | growth [10]: 1.47% (active)

COc1ccc(C2CC(c3ccc(OC)c(OC)c3)=NN2C(=O)c2cc(OC)c(OC)c(OC)c2)c(OC)c1 (configuration not stated)
growth [1]: 86.7% | growth [2]: 91.3% | growth [3]: 42.2% | growth [4]: 87.7% | growth [5]: 65.2% | growth [6]: 34.6% | growth [9]: 92.9% | growth [10]: 48.7%

CCCCn1c(Cc2ccc(Cl)cc2)nc2cc(OC)c(OC)cc2c1=O
growth [1]: 59.1% | growth [2]: 83.6% | growth [3]: 54.4% | growth [4]: 102% | growth [5]: 75.8% | growth [6]: 72.5% | growth [7]: 101% | growth [10]: 59.4%

Cc1ccc(C(O)C2=CC(=O)c3ccccc3C2=O)cc1 (configuration not stated)
growth [1]: 91.2% | growth [2]: 94.9% | growth [3]: 73.2% | growth [4]: 118% | growth [5]: 86.7% | growth [6]: 100% | growth [7]: 95.9% | growth [8]: 94.7% | growth [10]: 90%

O=NC1CC=CCC1c1ccccc1 (configuration not stated)
growth [1]: 101% | growth [2]: 108% | growth [3]: 84.2% | growth [4]: 103% | growth [5]: 93.9% | growth [6]: 103% | growth [9]: 111% | growth [8]: 102% | growth [10]: 101%

COc1cc(/C=C/C(=O)N2CCN(C(=O)/C=C/c3ccccc3)CC2)cc(OC)c1OC
growth [1]: 121% | growth [2]: 111% | growth [3]: 77.7% | growth [4]: 108% | growth [5]: 110% | growth [6]: 104% | growth [9]: 100% | growth [8]: 87.8% | growth [10]: 78.7%

CC(=O)Oc1ccc(C23c4ccccc4C2(OC(C)=O)c2cc(OC(C)=O)ccc23)cc1 (configuration not stated)
growth [1]: 69.4% | growth [2]: 81.7% | growth [3]: 11% | growth [4]: 63.9% | growth [5]: 29.4% | growth [6]: 85.2% | growth [7]: 114% | growth [8]: 67.6% | growth [10]: -2.28% (active)
